Laboratory results reported in PubChem BioAssay (NCI).
This is part of a sample that, as a whole, favours compounds with a hit. Of some 83,000 tested, about 20% had one in any assay.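 Compound tested at a single concentration for 48 hours in 96-well plates; a percent growth value below 10 was scored as active.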 Values without a mark were called inactive. Activity calls are given as the source filed them.

Test system: NCI-H460 lung
Experiment: NCI-60 one-dose screen, 48 h (100 = growth as untreated, 0 = no growth, -100 = all killed)
Conditions: 10 µM unless noted

Q: For `COc1ccccc1N1CCN(CCCOc2ccc(C(=O)/C=C3/C(=O)Nc4ccccc43)cc2)CC1`, which growth is on record?
A: 66.4%

Q: `CCC[S@](=O)c1ccc2nc(NC(=O)OC)[nH]c2c1` was tested. Which growth did it give?
A: 99.8%

Q: `FC(F)(F)c1ccc2c(Nc3cccc(C4CC(c5ccccc5)=NN4c4ccc(Cl)cc4)c3)ccnc2c1` (stereo not drawn) was tested. Which growth did it give?
A: 59.1%

Q: How did the growth turn out when `COc1cc(NC(=O)c2cc(O)c(C/C=C(\C)CCC=C(C)C)c(O)c2)cc2c1O[C@]1(C)CC[C@@H](O)C(C)(C)[C@H]1C2` was run?
A: 11.4%

Q: Which growth does the source give for `CCOC(=O)c1c(C)nc2c(c1N)/C(=C/c1cccs1)C(=O)N2Cc1ccccc1` here?
A: 67.1%

Q: With `CS(=O)(=O)O[C@@H]1C(=O)N(c2cc3c4ccccc4ccc3c3ccccc23)[C@H]1c1ccc(F)cn1` as the molecule, how does the growth read?
A: 16.4%

Q: With `Cc1cccc(NC(=O)c2sc3nc4c(cc3c2N)CN(Cc2ccccc2)CC4)c1C` as the molecule, how does the growth read?
A: 12.5%

Q: `C#Cc1ccccc1NC(=O)c1sc2nc3c(cc2c1N)CCCCC3` was tested. Which growth did it give?
A: 104%

Q: How did the growth turn out when `C=CCn1c(SCC(=O)Nc2ccc(C(=O)/C=C/c3ccc(Cl)cc3)cc2)nnc1-c1cc(OC)c(OC)c(OC)c1` was run?
A: 99.6%

Q: With `Oc1ccccc1-c1nc2c3ccccc3c3ccccc3c2o1` as the molecule, how does the growth read?
A: 69.6%

Q: Which growth does the source give for `COc1ccc(-c2cc(-c3nnc(SCC(=O)Nc4ccc(/C(C)=N\O)cc4)o3)c3ccccc3n2)cc1` here?
A: 105%

Q: With `NC(N)=NC(N)=Nc1cc2ccccc2c2ccccc12` as the molecule, how does the growth read?
A: 21.9%

Q: `O=C1Nc2ccc(Cl)cc2/C1=N/c1nc(-c2ccc(Cl)cc2)cs1` was tested. Which growth did it give?
A: -10.2% (active)
